Data taken from PubChem BioAssay (NCI).
About 83,000 compounds went through this panel and 20% of them were active in at least one assay; those are over-represented in the sample as a whole.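 Growth was measured after 48 h exposure to one concentration of compound in 96-well plates. Values under 10 count as active.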 Unmarked numbers belong to inactive results. Active and inactive are the calls of the source.

Each molecule was assayed on MDA-MB-435 melanoma (assay: NCI-60 one-dose screen, 48 h (100 = growth as untreated, 0 = no growth, -100 = all killed)). Details: 10 µM unless noted.
`COc1cccc(/C=C2\COc3ccc(-c4ccccc4)cc3C2=O)c1` was tested, and the growth was -25.8% (active).
`O=C1Nc2ccccc2/C1=C\c1cccc(/C=C2/C(=O)Nc3ccccc32)n1` was tested, and the growth was -73.6% (active).
`COc1ccc(C(=O)c2cc3c(N)c(C(=O)Nc4ccc(Br)cc4)sc3nc2C)cc1` gave a growth of 63.6%.
`O=S(=O)(O)c1cc(O)c2c(N=Nc3ccc(Nc4ccccc4)c4c(S(=O)(=O)O)cccc34)cc(S(=O)(=O)O)cc2c1` showed a growth of 115%.
Work on `NC(=S)N/N=C(\c1ccc(Cl)cc1)C1CC1` yielded a growth of 93.8%.
For `CCNNC(=O)[C@@H]1[C@H](c2cc(OC)c(OC)c(OC)c2)c2cc3c(cc2[C@H](O)[C@H]1CO)OCO3`, the growth was -26.9% (active).
Work on `COc1cc2nc(-c3ccc(C(F)(F)F)cc3)cc(OCCN3CCCC3)c2cc1OC` yielded a growth of 97.2%.
`Clc1ccc2c(c1)c(-c1ccccc1)nc1nncn12` showed a growth of 113%.
For `O=S(=O)(c1ccc(N/N=C\c2ccccc2)cc1)c1ccc(N/N=C/c2ccccc2)cc1`, the growth was 68.8%.
Molecule `CN1C(=O)N(C)[C@H]2NC(NN)=N[C@H]21` has a growth of 101%.
In the case of `COc1ccc(C(O)c2cc3c(N)c(C(=O)Nc4ccccc4)sc3nc2C)cc1` (stereo unspecified), the growth is reported as -15.1% (active).
With `COc1cc(C2CC(c3cccc(Nc4ccncc4)c3)=NN2c2cc(Cl)cc(Cl)c2)cc(OC)c1OC` (stereo unspecified) the growth was -85% (active).
`Cc1cccc(Oc2ccc(Nc3ncnc4ccc(NC(=O)CN(C)C)cc34)cc2Cl)c1` showed a growth of 34.5%.
In the case of `O=C(CN1CCOCC1)Nc1ccc2ncnc(Nc3ccc(Oc4cccc(F)c4)c(Cl)c3)c2c1`, the growth is reported as 85.4%.
`Cc1cccc(Oc2ccc(Nc3ncnc4ccc(NC(=O)CNCCO)cc34)cc2Cl)c1` was tested, and the growth was 55.7%.
Work on `COc1cc(/C=C2\C(=O)N(Cc3ccc(Cl)cc3)c3ccccc32)cc(OC)c1OC` yielded a growth of 28.2%.
Molecule `Cc1ccc(O)c(C(=O)O)c1` has a growth of 111%.
With `Cc1nccc2c3ccc(OCc4cn(-c5ccc(Cl)cc5)nn4)cc3n(CCCc3ccccc3)c12` the growth was 27.8%.
For `O=[N+]([O-])c1cccc(-c2nc(-c3ccc(Cl)cc3Cl)cn2-c2ccccc2)c1`, the growth was -39.5% (active).
Work on `CC(C)CCSc1nc(NNC(N)=O)c(C#N)c(-c2ccccc2)n1` yielded a growth of 109%.
In the case of `O=C1C(=O)c2c(nc3ncccn23)-c2ccccc21`, the growth is reported as -93.8% (active).
For `Cc1c2c(cc[n+]1Cc1ccc(F)cc1)c1ccc(OCc3cccc(F)c3)cc1n2Cc1cccc(F)c1`, the growth was -91.8% (active).
For `CCOC(=O)C1=C(C)NC(C)=C(C(=O)OCC)C1c1cc(Br)c(O)c(OC)c1`, the growth was -33.7% (active).
For `COc1cc(C(=O)c2cnc(-c3ccc4cc[nH]c4c3)[nH]2)cc(OC)c1OC`, the growth was -28.4% (active).
With `O=c1[nH]nc(-c2ccc(Br)cc2)cc1Cc1ccc(O)cc1` the growth was 113%.
`S=c1[nH]cccc1-c1nnc2n1Nc1nc3ccccc3cc1CS2` gave a growth of 106%.
With `COc1cccc(CCC(=O)c2cc3c(N)c(C(=O)Nc4cccc(Cl)c4C)sc3nc2C)c1` the growth was -54.8% (active).
For `O=C1Nc2cc(-c3ccncc3)ccc2/C1=C/c1ccc[nH]1`, the growth was 100%.
`COc1ccc(-c2nn(Cc3ccccc3)c3c2-c2oncc2CC3)cc1OC` showed a growth of 95.2%.
`CN1CCN(CC#CCNC(=O)[C@]23CCC(C)(C)C[C@H]2C2=CC[C@@H]4[C@@]5(C)Cc6c([nH]c7ccccc67)C(C)(C)[C@@H]5CC[C@@]4(C)[C@]2(C)CC3)CC1` gave a growth of 47.2%.
For `NC(=O)c1cccc(-n2ccc3cc(NC(=O)Nc4cc(C(F)(F)F)cc(C(F)(F)F)c4)ccc32)n1`, the growth was 50.5%.
With `COc1cc(C(=O)/C=C/c2c(C)n([O-])c3ccc(Cl)cc3[n+]2=O)cc(OC)c1OC` the growth was 49.4%.
With `O=C(CNCCO)Nc1ccc2ncnc(Nc3ccc(OCc4cccc(F)c4)c(Cl)c3)c2c1` the growth was 96.8%.
`CC[C@@]12C=CCN3CC[C@]4(c5cc(NC(=O)COc6cc(OCC(=O)Nc7cc8c(cc7OC)N(C)[C@H]7[C@@](O)(C(=O)OC)[C@H](OC(C)=O)[C@]9(CC)C=CCN%10CC[C@]87[C@@H]%109)cc7oc(-c8ccccc8)cc(=O)c67)c(OC)cc5N(C)[C@@H]4[C@](O)(C(=O)OC)[C@H]1OC(C)=O)[C@H]32` was tested, and the growth was 42%.
For `Cc1cc2nc(-c3ccccc3)c(-c3ccccc3)nc2cc1C`, the growth was 93%.
For `CCCCCCOc1ccc(/C=N/Nc2cc(C)nc3ccc(Br)cc23)cc1`, the growth was -87.7% (active).
Molecule `COc1ccc(CC(C)=C(c2ccc(OCCN(C)C)cc2)c2ccc(OCCN(C)C)cc2)cc1` has a growth of 61.9%.
With `CC(=O)NCCCS(=O)(=O)O` the growth was 99.9%.

These molecules were tested on SW-620 colon in the same assay as above. Details: 10 µM unless noted.
In the case of `COc1cccc(/C=C2\COc3ccc(-c4ccccc4)cc3C2=O)c1`, the growth is reported as -55.6% (active).
With `O=C1Nc2ccccc2/C1=C\c1cccc(/C=C2/C(=O)Nc3ccccc32)n1` the growth was -75.9% (active).
`COc1ccc(C(=O)c2cc3c(N)c(C(=O)Nc4ccc(Br)cc4)sc3nc2C)cc1` showed a growth of 79.1%.
For `O=S(=O)(O)c1cc(O)c2c(N=Nc3ccc(Nc4ccccc4)c4c(S(=O)(=O)O)cccc34)cc(S(=O)(=O)O)cc2c1`, the growth was 103%.
Molecule `NC(=S)N/N=C(\c1ccc(Cl)cc1)C1CC1` has a growth of 72%.
`CCNNC(=O)[C@@H]1[C@H](c2cc(OC)c(OC)c(OC)c2)c2cc3c(cc2[C@H](O)[C@H]1CO)OCO3` showed a growth of 20.5%.
For `COc1cc2nc(-c3ccc(C(F)(F)F)cc3)cc(OCCN3CCCC3)c2cc1OC`, the growth was 91.2%.
`Clc1ccc2c(c1)c(-c1ccccc1)nc1nncn12` showed a growth of 116%.
For `O=S(=O)(c1ccc(N/N=C\c2ccccc2)cc1)c1ccc(N/N=C/c2ccccc2)cc1`, the growth was 74%.
Work on `CN1C(=O)N(C)[C@H]2NC(NN)=N[C@H]21` yielded a growth of 103%.
In the case of `COc1ccc(C(O)c2cc3c(N)c(C(=O)Nc4ccccc4)sc3nc2C)cc1` (stereo unspecified), the growth is reported as 19.3%.
With `COc1cc(C2CC(c3cccc(Nc4ccncc4)c3)=NN2c2cc(Cl)cc(Cl)c2)cc(OC)c1OC` (stereo unspecified) the growth was -62.6% (active).
Molecule `Cc1cccc(Oc2ccc(Nc3ncnc4ccc(NC(=O)CN(C)C)cc34)cc2Cl)c1` has a growth of 12.6%.
Work on `O=C(CN1CCOCC1)Nc1ccc2ncnc(Nc3ccc(Oc4cccc(F)c4)c(Cl)c3)c2c1` yielded a growth of 100%.
Molecule `Cc1cccc(Oc2ccc(Nc3ncnc4ccc(NC(=O)CNCCO)cc34)cc2Cl)c1` has a growth of 77.9%.
In the case of `COc1cc(/C=C2\C(=O)N(Cc3ccc(Cl)cc3)c3ccccc32)cc(OC)c1OC`, the growth is reported as -29.7% (active).
In the case of `Cc1ccc(O)c(C(=O)O)c1`, the growth is reported as 104%.
In the case of `Cc1nccc2c3ccc(OCc4cn(-c5ccc(Cl)cc5)nn4)cc3n(CCCc3ccccc3)c12`, the growth is reported as 12.9%.
For `O=[N+]([O-])c1cccc(-c2nc(-c3ccc(Cl)cc3Cl)cn2-c2ccccc2)c1`, the growth was -52.4% (active).
Molecule `CC(C)CCSc1nc(NNC(N)=O)c(C#N)c(-c2ccccc2)n1` has a growth of 112%.
With `O=C1C(=O)c2c(nc3ncccn23)-c2ccccc21` the growth was -60.6% (active).
For `Cc1c2c(cc[n+]1Cc1ccc(F)cc1)c1ccc(OCc3cccc(F)c3)cc1n2Cc1cccc(F)c1`, the growth was -87.6% (active).
`CCOC(=O)C1=C(C)NC(C)=C(C(=O)OCC)C1c1cc(Br)c(O)c(OC)c1` gave a growth of 24.6%.
Molecule `COc1cc(C(=O)c2cnc(-c3ccc4cc[nH]c4c3)[nH]2)cc(OC)c1OC` has a growth of 19.2%.
Work on `O=c1[nH]nc(-c2ccc(Br)cc2)cc1Cc1ccc(O)cc1` yielded a growth of 97.3%.
With `S=c1[nH]cccc1-c1nnc2n1Nc1nc3ccccc3cc1CS2` the growth was 99.4%.
For `COc1cccc(CCC(=O)c2cc3c(N)c(C(=O)Nc4cccc(Cl)c4C)sc3nc2C)c1`, the growth was 34%.
For `O=C1Nc2cc(-c3ccncc3)ccc2/C1=C/c1ccc[nH]1`, the growth was 105%.
Work on `COc1ccc(-c2nn(Cc3ccccc3)c3c2-c2oncc2CC3)cc1OC` yielded a growth of 118%.
With `CN1CCN(CC#CCNC(=O)[C@]23CCC(C)(C)C[C@H]2C2=CC[C@@H]4[C@@]5(C)Cc6c([nH]c7ccccc67)C(C)(C)[C@@H]5CC[C@@]4(C)[C@]2(C)CC3)CC1` the growth was 46.8%.
`NC(=O)c1cccc(-n2ccc3cc(NC(=O)Nc4cc(C(F)(F)F)cc(C(F)(F)F)c4)ccc32)n1` showed a growth of 73.7%.
In the case of `COc1cc(C(=O)/C=C/c2c(C)n([O-])c3ccc(Cl)cc3[n+]2=O)cc(OC)c1OC`, the growth is reported as 24.2%.
`O=C(CNCCO)Nc1ccc2ncnc(Nc3ccc(OCc4cccc(F)c4)c(Cl)c3)c2c1` showed a growth of 106%.
Molecule `CC[C@@]12C=CCN3CC[C@]4(c5cc(NC(=O)COc6cc(OCC(=O)Nc7cc8c(cc7OC)N(C)[C@H]7[C@@](O)(C(=O)OC)[C@H](OC(C)=O)[C@]9(CC)C=CCN%10CC[C@]87[C@@H]%109)cc7oc(-c8ccccc8)cc(=O)c67)c(OC)cc5N(C)[C@@H]4[C@](O)(C(=O)OC)[C@H]1OC(C)=O)[C@H]32` has a growth of 20.3%.
In the case of `Cc1cc2nc(-c3ccccc3)c(-c3ccccc3)nc2cc1C`, the growth is reported as 99%.
In the case of `CCCCCCOc1ccc(/C=N/Nc2cc(C)nc3ccc(Br)cc23)cc1`, the growth is reported as -72.5% (active).
`COc1ccc(CC(C)=C(c2ccc(OCCN(C)C)cc2)c2ccc(OCCN(C)C)cc2)cc1` was tested, and the growth was 48.1%.
In the case of `CC(=O)NCCCS(=O)(=O)O`, the growth is reported as 90.9%.
